Test results as given in PubChem BioAssay AID1529 (NMMLSC, 2009).
In all, about 290,000 compounds went through this assay and about 4,200 (1.4%) were called active. Many of the other results were omitted from the sample, so actives are more common in it than they were. A number with no mark means an inactive call.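 Rule for the calls: active = binding response more than 3 SD above or below the average of its plate-row segment, actives on both sides; inconclusive = wells at one plate position flagged as instrument error; inactive = the rest.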

biological target: Mitogen-activated protein kinase kinase kinase 3 (Homo sapiens) (UniProt Q99759); test: modulators of MEKK3-MEK5 PB1 binding, primary screen, biochemical, wildtype MEKK3, multiplex bead flow cytometry, Alexa488-MEK5 (AID 1529); settings: bead-based flow cytometry, Alexa488-MEK5 binding to MEKK3; at 10 µM; actives lie on both sides; 0 = blocked by unlabeled MEK5, 100 = vehicle;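 note: Alexa488 bead fluorescence after subtracting the streptavidin-only scavenger bead signal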
Sequence (Q99759 whole entry, looked up): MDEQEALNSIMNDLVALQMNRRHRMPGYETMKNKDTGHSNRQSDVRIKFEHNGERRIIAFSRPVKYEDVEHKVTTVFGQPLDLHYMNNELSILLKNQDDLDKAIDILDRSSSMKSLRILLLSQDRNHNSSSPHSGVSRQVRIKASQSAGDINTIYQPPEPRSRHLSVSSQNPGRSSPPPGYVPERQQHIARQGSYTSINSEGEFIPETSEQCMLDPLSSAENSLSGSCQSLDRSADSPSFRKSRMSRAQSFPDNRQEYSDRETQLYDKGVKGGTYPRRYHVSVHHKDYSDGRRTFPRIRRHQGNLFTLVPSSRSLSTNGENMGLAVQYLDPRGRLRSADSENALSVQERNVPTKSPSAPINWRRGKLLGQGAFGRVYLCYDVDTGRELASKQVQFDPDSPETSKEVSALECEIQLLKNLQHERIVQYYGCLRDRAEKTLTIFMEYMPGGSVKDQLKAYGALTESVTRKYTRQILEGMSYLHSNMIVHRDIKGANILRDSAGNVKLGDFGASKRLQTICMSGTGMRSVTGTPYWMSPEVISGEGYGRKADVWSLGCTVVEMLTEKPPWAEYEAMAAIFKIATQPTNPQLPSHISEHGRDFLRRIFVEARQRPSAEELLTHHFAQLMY

**Q.** Which binding response (% of control) does the source give for `COC(=O)c1cccc(N(CC(=O)NCC2CCCO2)C(=O)CCC(=O)Nc2cc(C)on2)c1` (stereo unspecified) here?
**A.** 103%

**Q.** Which binding response (% of control) does the source give for `CCCn1c(C)cc(/C=C(\C#N)C(=O)OCC(=O)Nc2cc(OC)c(OC)c(OC)c2)c1C` here?
**A.** 101%

**Q.** For `Cc1ccc(CNC(=O)Cn2c(=O)c3sccc3n(Cc3cccc([N+](=O)[O-])c3)c2=O)cc1`, which binding response (% of control) is on record?
**A.** 141% (active)

**Q.** For `Cc1ccc2nc(Nc3ncc4c(n3)CC(C)(C)CC4=O)nc(C)c2c1`, which binding response (% of control) is on record?
**A.** 102%

**Q.** With `CC(C)(C)NC(=O)Cn1cnc([N+](=O)[O-])n1` as the molecule, how does the binding response (% of control) read?
**A.** 1% [inhibitor] (active)

**Q.** With `COC(=O)C(C)NC(=O)COc1ccc2ccccc2c1` (stereo unspecified) as the molecule, how does the binding response (% of control) read?
**A.** 98%

**Q.** Which binding response (% of control) does the source give for `O=C(Nc1cccc(F)c1)NC1CCCc2ccccc21` (stereo unspecified) here?
**A.** 99%

**Q.** Which binding response (% of control) does the source give for `Cc1nc2ccc(S(=O)(=O)NC(C(=O)N3CCCCCC3)C(C)C)cc2s1` (stereo unspecified) here?
**A.** 105%

**Q.** Which binding response (% of control) does the source give for `COc1ccc(CN(C)C(=O)Cc2ccsc2)c(OC)c1OC` here?
**A.** 103%

**Q.** For `CCOC(=O)/C(C#N)=C/c1ccc(N2CCCCC2)cc1`, which binding response (% of control) is on record?
**A.** 99%

**Q.** For `CC/S(CC1CC1(Cl)Cl)=N\S(=O)(=O)c1ccc(C)cc1` (stereo unspecified), which binding response (% of control) is on record?
**A.** 96%

**Q.** `Nc1ccccc1Sc1ccc(C(F)(F)F)cc1[N+](=O)[O-]` was tested. Which binding response (% of control) did it give?
**A.** 107%

**Q.** Which binding response (% of control) does the source give for `CC1=C(N2CCN(c3ncccn3)CC2)CCC1=O` here?
**A.** 103%

**Q.** `COc1cccc(/C=N\NC(=O)C2=NNC(=O)C2C)c1O` (stereo unspecified) was tested. Which binding response (% of control) did it give?
**A.** 128% (active)

**Q.** How did the binding response (% of control) turn out when `COc1cc2c(C(=O)N(C)c3cc(Cl)ccc3OC)cn(C)c(=O)c2cc1OC` was run?
**A.** 102%

**Q.** How did the binding response (% of control) turn out when `C#CC(C)(C)NC(=O)CSc1nc2c(c(=O)n(C)c(=O)n2C)n1CCCC` was run?
**A.** 108%

**Q.** With `O=C(CC(c1ccccc1)c1ccccc1)NCC(O)c1ccc([N+](=O)[O-])cc1` (stereo unspecified) as the molecule, how does the binding response (% of control) read?
**A.** 101%

**Q.** `COCCOC(=O)C1=C(C)Nc2nc(C)nn2C1c1ccccc1` (stereo unspecified) was tested. Which binding response (% of control) did it give?
**A.** 97%

**Q.** `Cc1ccc(NC(=O)CSc2nn3c(=O)c(C)nnc3s2)cc1Cl` was tested. Which binding response (% of control) did it give?
**A.** 88%

**Q.** With `Cc1c(C)c(C)c2[nH]c(=S)[nH]c2c1C` as the molecule, how does the binding response (% of control) read?
**A.** 101%

**Q.** Which binding response (% of control) does the source give for `COc1ccc(-c2[nH]ncc2CN(C)Cc2cc(C)[nH]n2)c(F)c1` here?
**A.** 102%

**Q.** `Cc1ccc(-n2c(SCC(=O)N3c4ccccc4Sc4ccccc43)nnc2-c2ccncc2)cc1` was tested. Which binding response (% of control) did it give?
**A.** 97%

**Q.** With `CC1(c2nnc(-c3ccncc3)o2)CC(c2cccnc2)=NO1` (stereo unspecified) as the molecule, how does the binding response (% of control) read?
**A.** 101%

**Q.** For `COc1ccc2[nH]c(=O)c(CN(Cc3cccnc3)S(=O)(=O)c3ccccc3F)cc2c1`, which binding response (% of control) is on record?
**A.** 100%

**Q.** `COc1cccc(C(=O)OCc2cc(=O)oc3c(C)c(C)ccc23)c1OC` was tested. Which binding response (% of control) did it give?
**A.** 103%

**Q.** With `C=CCN(CC=C)S(=O)(=O)c1ccc(C(=O)Nc2sc3c(c2C(N)=O)CCCCC3)cc1` as the molecule, how does the binding response (% of control) read?
**A.** 66% [inhibitor] (active)

**Q.** `CS(=O)(=O)N1CCN(CC(=O)NC2CCCC2)CC1` was tested. Which binding response (% of control) did it give?
**A.** 99%

**Q.** `Cc1no[n+]([O-])c1COc1ccccc1/C=C1\NC(=S)NC1=O` was tested. Which binding response (% of control) did it give?
**A.** 126% (active)

**Q.** How did the binding response (% of control) turn out when `CC(=O)Nc1ccc(C(=O)Nc2nc(-c3cc(C)n(Cc4ccccc4)c3C)cs2)cc1` was run?
**A.** 131% (active)

**Q.** With `CCN1C(=O)N[C@@H](CCc2ccccc2)C(C(=O)OC)=C1C` as the molecule, how does the binding response (% of control) read?
**A.** 101%

**Q.** How did the binding response (% of control) turn out when `COc1ccc(CN2CC[C@H]3C=CC[C@@H](C(=O)N4CCOCC4)[C@H]3C2=O)cc1OC` was run?
**A.** 98%

**Q.** How did the binding response (% of control) turn out when `COc1ccc(S(=O)(=O)N(C)CC(=O)N2CCCC2)cc1` was run?
**A.** 101%

**Q.** `CCOc1ccc(NC(=O)C/C(C)=N/NC(=O)Cc2cccs2)cc1` was tested. Which binding response (% of control) did it give?
**A.** 99%

**Q.** Which binding response (% of control) does the source give for `Cc1cc(C)cc(NC(=O)CN2C(=O)c3ccccc3C2=O)c1` here?
**A.** 97%

**Q.** Which binding response (% of control) does the source give for `COC(C[C@@H](O)C[C@@H](O)[C@H](C)OCc1ccccc1)OC` here?
**A.** 101%

**Q.** Which binding response (% of control) does the source give for `Cc1cc(-c2csc(N)n2)c(C)n1Cc1ccccc1` here?
**A.** 91%

**Q.** For `COc1ccc(CNC(=O)c2nnn(CC(=O)Nc3cc(C)cc(C)c3)c2N)cc1`, which binding response (% of control) is on record?
**A.** 100%

**Q.** For `Cc1ccc(CN(C)Cc2cc(=O)oc3cc(C)c(Cl)cc23)cc1`, which binding response (% of control) is on record?
**A.** 109%

**Q.** `CC1(c2ccc3ccccc3c2)NC(=O)NC1=O` (stereo unspecified) was tested. Which binding response (% of control) did it give?
**A.** 106%

**Q.** `Cc1cc(=O)oc2cc(OCC(=O)N3CCN(c4ccc(F)cc4)CC3)c(Cl)cc12` was tested. Which binding response (% of control) did it give?
**A.** 101%

**Q.** With `NS(=O)(=O)c1ccc2nc(NC(=O)C3=COCCO3)sc2c1` as the molecule, how does the binding response (% of control) read?
**A.** 100%

**Q.** How did the binding response (% of control) turn out when `CCCc1nc2c(c(=O)c3ccccc3n2C)c(=O)n1-c1cc(C)cc(C)c1` was run?
**A.** 101%

**Q.** `O=C(CN1CCN(Cc2ccccc2)CC1)Nc1ccc(F)c(F)c1` was tested. Which binding response (% of control) did it give?
**A.** 104%

**Q.** For `CC(C)CNS(=O)(=O)c1ccc(CCC(=O)NCc2ccc(Cl)cc2)cc1`, which binding response (% of control) is on record?
**A.** 96%

**Q.** How did the binding response (% of control) turn out when `CCCN(CCC)c1nc2c(C)cccn2c(=O)c1/C=C1/SC(=S)N(Cc2ccco2)C1=O` was run?
**A.** 32% [inhibitor] (active)

**Q.** For `CCOc1ccccc1NC(=S)N1CCN(c2cccc(C)c2C)CC1`, which binding response (% of control) is on record?
**A.** 102%

**Q.** For `COc1ccc(CNc2nc3c(c(=O)[nH]c(=O)n3C)n2Cc2ccccc2)cc1`, which binding response (% of control) is on record?
**A.** 104%

**Q.** With `O=c1[nH]c(=S)[nH]c2[nH]c(=S)[nH]c12` as the molecule, how does the binding response (% of control) read?
**A.** 48% [inhibitor] (active)

**Q.** With `CCNS(=O)(=O)c1ccc(CCC(=O)N2CCN(c3cc(Cl)ccc3C)CC2)cc1` as the molecule, how does the binding response (% of control) read?
**A.** 103%

**Q.** For `COc1cccc(C(C(=O)NC2CCCC2)N(C(=O)c2ccco2)c2cccc(C(C)=O)c2)c1OC` (stereo unspecified), which binding response (% of control) is on record?
**A.** 98%

**Q.** Which binding response (% of control) does the source give for `CN(C)CCOCCOc1ccc(Cl)c2ccccc12` here?
**A.** 78%

**Q.** `CCc1ccc(NC(=O)Cn2nnc(C(=O)NCc3ccc4c(c3)OCO4)c2N)cc1` was tested. Which binding response (% of control) did it give?
**A.** 100%

**Q.** Which binding response (% of control) does the source give for `CC(C)(C)NC(=O)c1cccc(NC(=O)Cc2ccc(Br)cc2)c1` here?
**A.** 163% (active)

**Q.** For `CC(C)C(C)NC(=O)COc1ncnc2ccccc12` (stereo unspecified), which binding response (% of control) is on record?
**A.** 106%

**Q.** For `O=C(Oc1ccc(Br)cc1)c1cccnc1`, which binding response (% of control) is on record?
**A.** 101%

**Q.** For `COc1cc2c(cc1OC)CN(C(=O)c1cc(S(=O)(=O)N3CCCCC3)ccc1Cl)CC2`, which binding response (% of control) is on record?
**A.** 101%
